# Calls of active or inactive are those of the source. Rule for the calls: active = hit-call score of the fitted dose curve at least 0.9, where 1 is the maximum; inactive = score below 0.9.
# Test: BSK_LPS_PGE2: BioMAP Diversity Plus: LPS Assay for Prostaglandin E2 (PGE2) Biomarker Activity (AID 2283082)
# Conditions: primary human HUVEC with PBMC; actives raise or lower the signal
# Experimental: BSK_LPS is a cell-based, multiplexed-readout assay that uses umbilical vein endothelium and peripheral blood mononuclear cells, a human vascular primary cell co-culture, with measurements taken at 24 hours after chemical dosing in a 96-well plate.BSK_LPS_PGE2 is an assay component measured in the BSK_LPS assay. It measures PGE2 antibody related to regulation of gene expression using ELISA technology.Data from the assay component BSK_LPS_PGE2 was analyzed into 1 assay endpoint. This assay endpoint, BSK_LPS_PGE2, was analyzed with bidirectional fitting relative to DMSO as the negative control and baseline of activity. Using a type of binding reporter, gain or loss-of-signal activity can be used to understand changes in the signaling as they relate to the gene PTGER2. Furthermore, this assay endpoint can be referred to as a primary readout, because this assay has produced multiple assay endpoints where this one serves a signaling function. To generalize the intended target to other relatable targets, this assay endpoint is annotated to the gpcr intended target family, where the subfamily is rhodopsin-like receptor.
# The levels of cell surface (or secreted, indicated by the prefix "s") biomarker endpoints were measured by ELISA. Overt cytotoxicity to cells in confluent adherent cultures (all systems other than the BT system) was assessed by measuring total protein levels using sulforhodamine B (SRB) staining in parallel cultures at the time of biomarker measurements, indicated as SRB endpoints. For proliferation assays for adherent cell types, individual cell types are cultured at sub-confluence and relative cell numbers quantified by SRB staining at time points optimized for each system (48 h: 3C and CASM3C systems; 72 h: BT and HDF3CGF systems; 96 h: SAg system). SRB was performed by staining cells with 0.1% SRB after fixation with 10% TCA and reading wells at 560 nm.Viability and proliferation of PBMC (T cells) was quantified by Alamar Blue reduction for the SAg and BT systems. For PBMC viability (referred to as PBMC Cytotoxicity within the assay endpoint names), cells were plated (75,000/well in a 96-well plate) and then chemical samples added for 1 h before addition of activators, SEB and TSST-1 (20 ng/mL final concentration each). Cells were incubated for 90 h. Then, Alamar Blue (20 uL/well) (Invitrogen, Cat DAL1100) was added for 6 h, and the plates were read with a fluorescence microplate reader at 546/580 nm (excitation/emission). For PBMC proliferation, cells were plated and activated as above but incubated for only 16 h prior to addition of Alamar Blue. Plates were read after 6 h.
SMILES,AC50,outcome
Cc1nc(-c2ccc3c(c2)CCN(CCC2CCC(NC(=O)/C=C/c4ccc(F)cc4)CC2)CC3)no1 (stereo not given),1450 nM (active),
CCCCCCCCCCCCCCCCCC(=O)O,,inactive
O=C(O)CCCCC(=O)O,,inactive
OC[C@@H](O)[C@@H](O)[C@H](O)[C@H](O)CO,,inactive
Cc1cccc([N+](=O)[O-])c1C,,inactive
NCCO,,inactive
O=C(OCCCCCOC(=O)c1ccccc1)c1ccccc1,,inactive
CC(CO)OC(C)CO (stereo not given) (tested in a mixture with another compound),,inactive
CCOC(=O)CCC(=O)OCC,,inactive
Nc1nc(N)c2nc(CNc3ccc(C(=O)N[C@@H](CCC(=O)O)C(=O)O)cc3)cnc2n1,,inactive
Cc1ccc(C(C)C)c(O)c1,8880 nM (active),
NS(=O)(=O)c1cc2c(cc1Cl)NCNS2(=O)=O,,inactive
Oc1ccc2ccccc2c1N=Nc1ccccc1,2400 nM (active),
O=C(N[C@@H](Cc1ccccc1)[C@@H](O)C(=O)N1C[C@@H](O)[C@@H](O)C1)c1cc2cc(Cl)ccc2[nH]1,,inactive
CN[C@H]1CC[C@@H](c2ccc(Cl)c(Cl)c2)c2ccc(S(N)(=O)=O)cc21,,inactive
COc1cc(C=O)ccc1O,,inactive
NC(=O)Cn1c(=O)cc(CCN2CCN(c3nccc4sccc34)CC2)c2ccc(F)cc21,,inactive
CCCCCC(=O)O,,inactive
Cc1ccc(C)c(O)c1C,795 nM (active),
CC(=O)OC/C=C(\C)CCC=C(C)C,,inactive

SMILES,AC50,outcome
O=c1c(O)c(-c2ccc(O)c(O)c2)oc2cc(O)cc(O)c12,32800 nM (active),
COc1cc(-c2nc(NC(=O)c3cc4cc(C)cc(C)c4n3CC(=O)O)sc2CCC2CCCCC2)c(OC)cc1Cl,3970 nM (active),
Cc1ccccc1Cl,,inactive
Nc1ccc2c(c1)C(=O)c1ccccc1C2=O,3360 nM (active),
Cc1oc(-c2ccccc2)nc1CCOc1cccc2c1ccn2CCC(=O)O,5340 nM (active),
CCCCCCCCCCCCCCCC,,inactive
Cc1ccc(Cl)cc1,,inactive
Nc1ccccc1N,10900 nM (active),
O=[N+]([O-])C(CO)(CO)CO,,inactive
C=CCOC(=O)c1ccccc1C(=O)OCC=C,,inactive
C1CCC(SSC2CCCCC2)CC1,,inactive
CN1CCCC1=O,,inactive
CNCc1cc(F)ccc1Oc1ccc(Cl)c(Cl)c1,,inactive
O=C(O)Cc1ccccc1Nc1c(Cl)cccc1Cl,291 nM (active),
O=c1[nH]cc(F)c(=O)[nH]1,,inactive
Oc1ccc2c(c1)OC[C@@H](N1CCC(O)(c3ccc(F)cc3)CC1)[C@H]2O,,inactive
COc1ccc2c(c1)c(CC(=O)O)c(C)n2C(=O)c1ccc(Cl)cc1,148 nM (active),
COCCOCCOC,,inactive
CC1=C(/C=C/C(C)=C/C=C/C(C)=C/CO)C(C)(C)CCC1,574 nM (active),
CCCCCCCCCCCC(=O)OC,,inactive

# Reference: PubChem BioAssay (EPA / NIEHS)
